The record followed here is ChEMBL document CHEMBL1157539, “Thousands of chemical starting points for antimalarial lead identification” (Nature, 2010).

By Inhibition is commonly meant the drop in the measured response relative to a control, in per cent.

What all share (assay type): functional
Experiment [1] relates to Plasmodium falciparum. As to the kind of experiment: GSK_TCMDC: Inhibition of Plasmodium falciparum 3D7 in whole red blood cells, using parasite LDH activity as an index of growth. Test compounds present at 2uM.
Experiment [2] concerns Plasmodium falciparum. As to the kind of experiment: GSK_TCMDC: Inhibition of Plasmodium falciparum Dd2 in whole red blood cells, using parasite LDH activity as an index of growth. Test compounds present at 2uM.
A further experiment has as its system HepG2. Description: GSK_TCMDC: Percent inhibition of human HepG2 cell line. Test compounds present at 10uM.

In the case of `O=c1nc(NCCCCCN2CCC(c3c[nH]c4ccccc34)CC2)[nH]cc1Cc1ccc(Cl)c(Cl)c1`, the figures for the Inhibition with Plasmodium falciparum [1], in the experiment with Plasmodium falciparum [2] and with HepG2 were 94%, 8% and 21%, respectively.
With `N=C(N)NCCCCN(Cc1ccccc1)c1ccccc1`, the values for the Inhibition in the experiment with Plasmodium falciparum [1], in the experiment on Plasmodium falciparum [2] and with HepG2 were 100%, 98% and 0%, respectively.
For `CCOc1cc(Cc2cnc(N)nc2N)cc(OCC)c1OCCCCC(=O)OC`, the Inhibition was 95% in the experiment with Plasmodium falciparum [1], 0% in the experiment on Plasmodium falciparum [2] and 0% in the experiment on HepG2.
Take `O=C(Nc1ccc(-c2ccc(-c3nc4ccccc4[nH]3)s2)cc1)Nc1ccsc1`: the Inhibition in the experiment with Plasmodium falciparum [1] is on record as 100%; in the experiment with Plasmodium falciparum [2], 54%; in the experiment on HepG2, 25%.
For `O=C(N[C@@H](Cc1ccccc1)C(=O)NCc1cccc(C(F)(F)F)c1)c1ccc(O)c(-c2ccc(Cl)c(Cl)c2)c1`, in that order: 96%, 97% and 0%.
For `Cc1ccnc2nc(C(=O)Nc3cc(C(F)(F)F)ccc3N3CCCCC3)nn12`, the Inhibition amounted to 96% in the experiment with Plasmodium falciparum [1], 94% with Plasmodium falciparum [2] and 7% in the experiment on HepG2.
On the same counts, the results for `COc1cccc(C2=CC(c3ccccc3)n3ncc(C(=O)Nc4ccc(Cl)cc4)c3N2)c1` (stereo not drawn) are 88%, 28% and 7%.
On the same counts, the results for `Cc1cccc2nc(-c3cccc(-c4ccc(NC(=O)CS(C)(=O)=O)cc4)c3)[nH]c12` are 85%, 8% and 3%.
In the case of `O=C(NCCNc1noc(-c2sccc2Br)n1)c1ccc(Cl)cc1`, the Inhibition is recorded as 93% in the experiment with Plasmodium falciparum [1], 1% with Plasmodium falciparum [2] and 0% in the experiment on HepG2.
On to `CCOc1c(CNCCCNc2cc(O)c3ccccc3n2)cc(I)cc1OC`, for which the results for the Inhibition in the experiment on Plasmodium falciparum [1], in the experiment with Plasmodium falciparum [2] and in the experiment on HepG2 were 91%, 6% and 0%, respectively.
With `CC(C)(C)CC(C)(C)c1ccc(O)c(CNC2CCCCC2)c1.Cl`, the Inhibition in the experiment on Plasmodium falciparum [1] is listed as 98%; in the experiment on Plasmodium falciparum [2], 99%; in the experiment on HepG2 it was 92%.
As to `CC(C)c1ccc(Nc2nc(NCCc3c[nH]cn3)nc(NCc3ccccc3)n2)cc1`, the Inhibition in the experiment with Plasmodium falciparum [1] was found to be 98%; with Plasmodium falciparum [2] it was 2%; in the experiment with HepG2 it was 1%.
As to `Cl.N#Cc1ccc2c(c1)CCN(CCC1CCC(NC(=O)/C=C/c3c[nH]c4ccc(F)cc34)CC1)CC2` (stereo not drawn), the Inhibition was 100% in the experiment with Plasmodium falciparum [1], 83% in the experiment on Plasmodium falciparum [2] and 18% in the experiment with HepG2.
Turning to `CCOC(=O)c1ccc(NC(=O)Nc2ccc(-c3cccc(-c4nc5ccccc5[nH]4)c3)cc2)cc1`, the Inhibition with Plasmodium falciparum [1] is reported as 100%; with Plasmodium falciparum [2] it was 99%; in the experiment with HepG2, 94%.
Regarding `CCCCCCCN1CC[C@@H](CCCc2ccnc3ccc(OCC4CCCNC4)cc23)[C@@H](CC)C1.Cl` (stereo partly drawn), the Inhibition with Plasmodium falciparum [1] is reported as 98%; with Plasmodium falciparum [2], 100%; with HepG2, 99%.
In the case of `CC(=O)Nc1cccc(C(=O)Nc2cccc(-c3cccc(-c4nc5cc(F)ccc5[nH]4)c3)c2)c1`, the values for the Inhibition with Plasmodium falciparum [1], with Plasmodium falciparum [2] and in the experiment on HepG2 were 100%, 44% and 51%, respectively.
On the same counts, the results for `NS(=O)(=O)c1cccc(-c2ccc3nccc(-c4cccc(S(N)(=O)=O)c4)c3c2)c1` are 98%, 99% and 40%.
On the same counts, the results for `O=C(Cc1c[nH]cn1)Nc1ccc(-c2ccc(-c3nc4cc(C(F)(F)F)ccc4[nH]3)s2)cc1` are 100%, 99% and 48%.
For `CS(=O)(=O)c1ccccc1CNC(=O)c1ccc(-c2ccc(-c3nc4cc(C(F)(F)F)ccc4[nH]3)s2)cc1`, in that order: 96%, 76% and 90%.
With `OCc1ccc(-c2cncc(Nc3ccc(F)c(Cl)c3)c2)cc1`, the Inhibition in the experiment with Plasmodium falciparum [1] is 92%; in the experiment with Plasmodium falciparum [2], 99%; with HepG2 it was 2%.
For the compound `CCNc1cc(C(=O)N[C@@H](Cc2ccccc2)[C@H](O)CNC2C3CC4CC(C3)CC2C4)cc(N2CCCCS2(=O)=O)c1.Cl` (stereo partly drawn), the Inhibition in the experiment with Plasmodium falciparum [1] turned out to be 97%; in the experiment with Plasmodium falciparum [2] it was 96%; with HepG2 it was 0%.
In the case of `N#Cc1ccc(CN2CCC(NC(=O)c3ccc(-c4nnc(-c5cccc6ccccc56)o4)cc3)CC2)cc1`, the Inhibition with Plasmodium falciparum [1] was determined as 98%; in the experiment with Plasmodium falciparum [2] it was 14%; in the experiment on HepG2, 37%.
For `COc1ccc(CNCc2cccc(-c3ccc(-c4nc5ccccc5[nH]4)cc3)c2)cc1.O=C(O)C(F)(F)F`, in that order: 100%, 60% and 22%.
In the case of `COc1ccc2nccc([C@@H](O)CN3CCC(NCc4ccc5c(c4)N(C)C(=O)CO5)CC3)c2c1.O=C(O)C(=O)O`, the Inhibition is 100% with Plasmodium falciparum [1], 95% in the experiment with Plasmodium falciparum [2] and 0% with HepG2.
Turning to `CN1CCCN(Cc2ccc(-c3ccc(NC(=O)c4cccc(Cl)c4)cc3)cc2)CC1.O=C(O)C(F)(F)F`, the Inhibition in the experiment with Plasmodium falciparum [1] was determined as 95%; with Plasmodium falciparum [2] it was 64%; with HepG2 it was 55%.
Consider `O=C(Nc1cccc(-c2ccc(-c3nc4ccccc4[nH]3)cc2)c1)c1cnn2cccnc12`, for which the Inhibition in the experiment with Plasmodium falciparum [1] stood at 87%; in the experiment on Plasmodium falciparum [2], 1%; with HepG2, 9%.
As for `COC(=O)C(C)NCC(=O)c1ccccc1.Cl` (stereo not drawn), the Inhibition came out at 97% with Plasmodium falciparum [1], 23% in the experiment on Plasmodium falciparum [2] and 5% in the experiment on HepG2.
Consider `COc1cc(-n2cnc3cc(-c4ccc(Cl)cc4)sc3c2=O)ccc1OCCN1CCC(c2cccc(NC(C)=O)c2)CC1.O=C(O)/C=C\C(=O)O`, for which the Inhibition is on record as 99% in the experiment on Plasmodium falciparum [1], 80% in the experiment with Plasmodium falciparum [2] and 61% in the experiment on HepG2.
Take `N#Cc1cccc(NC(=O)Nc2ccc(-c3csc(-c4nc5ccccc5[nH]4)c3)cc2)c1`: the Inhibition is given as 100% with Plasmodium falciparum [1], 97% with Plasmodium falciparum [2] and 63% with HepG2.
On to `Cl.O=C(NC1CCC(CCN2Cc3cccc(F)c3C2)CC1)c1cccc(-c2cccnc2)c1` (stereo not drawn), for which the Inhibition is 98% with Plasmodium falciparum [1], 82% in the experiment with Plasmodium falciparum [2] and 16% in the experiment on HepG2.
Consider `COc1cc(Cc2cnc(N)nc2N)cc(OCCCCC2NC(=O)NC2=O)c1OC` (stereo not drawn), for which the Inhibition in the experiment with Plasmodium falciparum [1] was determined as 94%; with Plasmodium falciparum [2] it was 0%; with HepG2, 2%.
